CHO-K1 Ca PAM: nonselective activator or artifact in parental CHO-K1 calcium assay | ATP EC20, Fluo-8 calcium fluorescence; 0% at ATP EC20, 100% at ATP max | activation, % at 3 µM | actives 0.02% (n = 360,000) | AID 602247;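 active means activation above the run cutoff, the mean activation of all test compounds plus 3 SD, cut at about 40% in these data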;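 further: peak over basal fluorescence ratio in a 140 s read after ATP addition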
CHRM1 antagonist: blocks human M1 muscarinic receptor. P11229. CHO-K1 hM1, Fluo-8 calcium fluorescence, ACh EC80 antagonist. inhibition, % at 3 µM. actives 1.3% (n = 360,000). AID 588852;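 active means percent inhibition above its own plate's cutoff, namely the mean of that plate's compound wells plus 3 SD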;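 further: peak over basal fluorescence ratio during 140 s after agonist addition; 0% = ACh EC80 plus DMSO and 100% = DMSO alone without agonist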
Target sequence (P11229 whole entry, looked up): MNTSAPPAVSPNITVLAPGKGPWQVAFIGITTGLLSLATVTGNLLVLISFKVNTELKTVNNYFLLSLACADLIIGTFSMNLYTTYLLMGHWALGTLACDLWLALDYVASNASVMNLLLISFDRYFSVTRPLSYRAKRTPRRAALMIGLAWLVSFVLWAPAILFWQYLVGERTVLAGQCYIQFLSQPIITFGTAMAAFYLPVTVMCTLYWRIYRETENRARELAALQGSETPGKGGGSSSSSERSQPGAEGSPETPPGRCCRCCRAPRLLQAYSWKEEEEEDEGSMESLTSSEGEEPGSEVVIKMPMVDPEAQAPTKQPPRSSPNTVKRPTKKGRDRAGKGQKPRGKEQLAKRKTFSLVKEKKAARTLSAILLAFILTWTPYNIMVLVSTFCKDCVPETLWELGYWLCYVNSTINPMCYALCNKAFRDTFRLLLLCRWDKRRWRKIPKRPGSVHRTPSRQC
CHRM1 agonist: activates human CHRM1 receptor | activation, % at 3 µM | actives 0.33% (n = 360,000) | CHO-K1 hM1, Fluo-8 calcium fluorescence, agonist mode; 0% DMSO, 100% acetylcholine EC100 | AID 588814;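 active means activation above the run's mean compound activation plus 3 SD, cut at about 16% in these data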;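 further: peak over basal fluorescence ratio within a 140 s kinetic read after compound addition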
CHO-K1 Ca antag: counter-screen for M1 antagonists: effect in parental CHO-K1 cells; ATP-induced calcium, Fluo-8 fluorescence; inhibition, % at 3 µM; actives 0.6% (n = 360,000); AID 602250;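 active means inhibition above a per-plate cutoff, the plate's mean sample inhibition plus 3 SD, cut at about 24% in these data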;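 further: 0% = DMSO plus EC80 ATP and 100% = DMSO alone without ATP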
CHO-K1 Ca ag: nonselective activator or artifact in parental CHO-K1 cells. Fluo-8 calcium fluorescence; scaled to maximal ATP response, vehicle zero. actives 0.48% (n = 360,000). AID 602248. activation, % at 3 µM; in the data active means activation above about 15%;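 further: untransfected CHO-K1 host cells lacking M1 receptor as counterscreen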
M1 PAM: positive allosteric modulators of human M1 muscarinic receptor. P11229. CHO-K1 hM1, Fluo-8 calcium fluorescence, ACh EC20; 0% = ACh EC20, 100% = maximal ACh. activation, % at 3 µM. actives 0.088% (n = 360,000); in the data active means activation above about 19%, passing the limit was not always enough
The depositor's hits bear a star. Only some compounds are listed: those with a hit (about 2.4% of all), similar ones and a draw of the others.

Results for CC1CN(CCCCOc2cccc(Oc3ccccc3)c2)CC(C)O1 (stereo not drawn) ?
CHO-K1 Ca PAM: 8; CHRM1 antagonist: 29*; CHRM1 agonist: -7; CHO-K1 Ca antag: -16; CHO-K1 Ca ag: 1; M1 PAM: -24

How did CN(C)C(=O)c1ccc(NC(=O)COC(=O)Cn2cc(C(F)(F)F)ccc2=O)cc1 do in these assays?
CHO-K1 Ca PAM: 5; CHRM1 antagonist: -11; CHRM1 agonist: -1; CHO-K1 Ca antag: -1; CHO-K1 Ca ag: 0; M1 PAM: 18

What do the screens show for `CCOC(=O)C1=C(C)N(C)C(C)=C(C(=O)OCC)C1c1ccc(C(=O)OC)cc1`?
CHO-K1 Ca PAM: 8; CHRM1 antagonist: 53*; CHRM1 agonist: -4; CHO-K1 Ca antag: -25; CHO-K1 Ca ag: -1; M1 PAM: -22

How did CN(C)Cc1ccccc1Sc1ccc(O)cc1O do in these assays?
CHO-K1 Ca PAM: -3; CHRM1 antagonist: -12; CHRM1 agonist: 18*; CHO-K1 Ca antag: -2; CHO-K1 Ca ag: 0; M1 PAM: 3

Results for COc1ccc(-c2[nH][nH]c(=O)c2NC(=O)c2ccc(C)cc2)cc1 ?
CHO-K1 Ca PAM: -1; CHRM1 antagonist: -21; CHRM1 agonist: -1; CHO-K1 Ca antag: 0; CHO-K1 Ca ag: 0; M1 PAM: 1

Results for Cc1occc1C(=O)N1CCC2(CCCN(Cc3ccc(F)c(F)c3)C2)C1 (stereo not drawn) ?
CHO-K1 Ca PAM: -7; CHRM1 antagonist: 65*; CHRM1 agonist: -7; CHO-K1 Ca antag: -4; CHO-K1 Ca ag: 0; M1 PAM: -24

Results for Cc1nnc(NC(=O)C2c3ccccc3Oc3ccccc32)s1 ?
CHO-K1 Ca PAM: 2; CHRM1 antagonist: 15; CHRM1 agonist: -5; CHO-K1 Ca antag: 4; CHO-K1 Ca ag: 1; M1 PAM: -11

How did Cc1ccc(C(=O)NC(=S)N2CCN(c3ccc([N+](=O)[O-])cc3)CC2)cc1 do in these assays?
CHO-K1 Ca PAM: 13; CHRM1 antagonist: -10; CHRM1 agonist: -10; CHO-K1 Ca antag: -6; CHO-K1 Ca ag: -1; M1 PAM: 2

How did Cc1ccc(S(=O)(=O)N2CCOCC2)cc1NC(=O)COC(=O)CNC(=O)c1ccc(Oc2ccccc2)cc1 do in these assays?
CHO-K1 Ca PAM: -12; CHRM1 antagonist: 7; CHRM1 agonist: -4; CHO-K1 Ca antag: 25*; CHO-K1 Ca ag: 2; M1 PAM: -2

How did O=[N+]([O-])c1cc(S(=O)(=O)NCCN2CCOCC2)ccc1Cl do in these assays?
CHO-K1 Ca PAM: 13; CHRM1 antagonist: -14; CHRM1 agonist: -5; CHO-K1 Ca antag: -8; CHO-K1 Ca ag: 1; M1 PAM: 6

How did CC(C)c1cc(C(=O)OCC(=O)NC2CC2)c(O)c(C(C)C)c1 do in these assays?
CHO-K1 Ca PAM: 0; CHRM1 antagonist: -8; CHRM1 agonist: -6; CHO-K1 Ca antag: 8; CHO-K1 Ca ag: 0; M1 PAM: 4

How did COC(=O)c1ccc2nc(NC(=O)C(C)(C)C)sc2c1 do in these assays?
CHO-K1 Ca PAM: 7; CHRM1 antagonist: -6; CHRM1 agonist: -9; CHO-K1 Ca antag: 8; CHO-K1 Ca ag: 17*; M1 PAM: 1

How did COC(=O)c1ccc(C(=O)OC)c(NC(=S)N2CCN(C(=O)C3CCCO3)CC2)c1 (stereo not drawn) do in these assays?
CHO-K1 Ca PAM: 3; CHRM1 antagonist: -12; CHRM1 agonist: -1; CHO-K1 Ca antag: -12; CHO-K1 Ca ag: 0; M1 PAM: 2

Results for COc1ccc(OC)c(NC(=O)COC(=O)c2c3c(nc4ccccc24)CCCC3)c1 ?
CHO-K1 Ca PAM: -2; CHRM1 antagonist: 38*; CHRM1 agonist: -7; CHO-K1 Ca antag: -14; CHO-K1 Ca ag: 4; M1 PAM: -19

How did COc1ccc(NC(=O)C2CCCCN2S(=O)(=O)c2ccc(F)cc2)c(OC)c1 (stereo not drawn) do in these assays?
CHO-K1 Ca PAM: -4; CHRM1 antagonist: -3; CHRM1 agonist: -2; CHO-K1 Ca antag: 27*; CHO-K1 Ca ag: 0; M1 PAM: 9

Results for COc1ccc(C(=O)NC(CCSC)C(=O)NC2CC2)cc1 (stereo not drawn) ?
CHO-K1 Ca PAM: 15; CHRM1 antagonist: -1; CHRM1 agonist: -3; CHO-K1 Ca antag: -7; CHO-K1 Ca ag: 0; M1 PAM: 2

Results for NC(=O)c1c(NC(=O)CN2CCOCC2)sc2c1CCC2 ?
CHO-K1 Ca PAM: -5; CHRM1 antagonist: -50; CHRM1 agonist: 18*; CHO-K1 Ca antag: 1; CHO-K1 Ca ag: 1; M1 PAM: 25*

Results for Cc1nc2scc(C)n2c(=O)c1S(=O)(=O)NCC1CCN(Cc2ccc(Cl)cc2)CC1 ?
CHO-K1 Ca PAM: 4; CHRM1 antagonist: 44*; CHRM1 agonist: -6; CHO-K1 Ca antag: -5; CHO-K1 Ca ag: 1; M1 PAM: -23

How did Cc1ccc(CNC(=O)CO/N=C/c2ccc(C(C)(C)C)cc2)cc1 do in these assays?
CHO-K1 Ca PAM: 39; CHRM1 antagonist: -4; CHRM1 agonist: 5; CHO-K1 Ca antag: -13; CHO-K1 Ca ag: 0; M1 PAM: 15

Results for COc1ccccc1C(=O)N(CCC1CCCN1C)c1nc2ccccc2s1 (stereo not drawn) ?
CHO-K1 Ca PAM: 2; CHRM1 antagonist: 51*; CHRM1 agonist: -3; CHO-K1 Ca antag: -10; CHO-K1 Ca ag: 6; M1 PAM: -23

What do the screens show for `Cc1cc2cc(CNC(=O)c3ccc(S(=O)(=O)N4CCCCC4)cc3)ccc2n1C`?
CHO-K1 Ca PAM: -1; CHRM1 antagonist: 13; CHRM1 agonist: -11; CHO-K1 Ca antag: 4; CHO-K1 Ca ag: 2; M1 PAM: -13

How did COCCn1ccc2c(OCC(=O)Nc3ccccc3OC)cccc2c1=O do in these assays?
CHO-K1 Ca PAM: -10; CHRM1 antagonist: 5; CHRM1 agonist: -2; CHO-K1 Ca antag: 4; CHO-K1 Ca ag: 6; M1 PAM: -2

How did COc1ccc(C(CNc2ccc(S(=O)(=O)N3CCCC3)cc2[N+](=O)[O-])N2CCCC2)cc1 (stereo not drawn) do in these assays?
CHO-K1 Ca PAM: 11; CHRM1 antagonist: 75*; CHRM1 agonist: -10; CHO-K1 Ca antag: 6; CHO-K1 Ca ag: 2; M1 PAM: -28

Results for CS/C(=N\N(C)C(N)=O)c1ccccc1 ?
CHO-K1 Ca PAM: 16; CHRM1 antagonist: -1; CHRM1 agonist: -5; CHO-K1 Ca antag: 4; CHO-K1 Ca ag: 15*; M1 PAM: 8

What do the screens show for `CC(=O)NNC(=S)NC(=O)C(c1ccccc1)c1ccccc1`?
CHO-K1 Ca PAM: 11; CHRM1 antagonist: 0; CHRM1 agonist: 1; CHO-K1 Ca antag: -1; CHO-K1 Ca ag: 4; M1 PAM: -5

How did COCCN1CC(=O)N2C(c3cccc(OC)c3)c3[nH]c4ccccc4c3C[C@H]2C1=O (stereo partly drawn) do in these assays?
CHO-K1 Ca PAM: 2; CHRM1 antagonist: -6; CHRM1 agonist: -3; CHO-K1 Ca antag: -12; CHO-K1 Ca ag: 2; M1 PAM: 2

Bioassay records as filed in PubChem.
